# This is a sample that favours compounds with a hit; in the whole collection about 4.6% have one here.
# DAX1 inh-1: NR0B1 (DAX1) inhibition. AID 504766. inhibition, % at 6.75 µM. HEK293 Gal4-DAX1 luciferase reporter, luminescence. P51843. 340,000 tested, 0.99% active;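 active = inhibition above the mean over all tested compounds plus 3 SD, cut at about 4.2% in these data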;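 also: 0% = DAX1-transfected cells with DMSO and 100% = empty-vector control cells with DMSO; inhibition shows as a rise in luminescence from relieved DAX1 repression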
# hgDAF-12 ag: activates the H. glycines DAF-12 receptor ligand-binding domain | 370,000 tested, 1.8% active | HEK293 GAL4-hgDAF12 UAS-luciferase reporter, agonist luminescence; normalized to butyrate control | activation, % at 6.8 µM | AID 687014;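 active = activation above a cutoff set at the mean of all screened compounds plus 3 SD, cut at about 10% in these data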;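 also: 0% = DMSO wells and 100% = sodium butyrate wells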
# ssDAF12 agonist: activates DAF-12 receptor from parasite S. stercoralis; HEK293 ssDAF-12/GRIP1 lit1-tk-luc reporter, luminescence; % of 3 µM dafachronic acid response; activation, % at 6.8 µM; 370,000 tested, 1% active;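 active = activation above the mean over all tested compounds plus 3 SD, cut at about 0.9% in these data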;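 also: 0% = DMSO-only wells and 100% = 3 µM delta7-dafachronic acid wells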
# Wee1 stabilizer: inhibitors of human Wee1 degradation. HeLa Luc-Wee1K328M stability, luciferase luminescence; 100% = proteasome inhibitor MG132 effect. 220,000 tested, 1.2% active. AID 1321. reporter increase, % at 5 µM. P30291;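 active = activation above the mean of all tested compounds plus 3 SD, set per screening run, cut at about 8.8% in these data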;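 also: cells exposed to compound for 20 h before luminescence read; 0% = DMSO alone and 100% = MG132 at 30 µM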
# Target sequence (P30291 whole entry K328M): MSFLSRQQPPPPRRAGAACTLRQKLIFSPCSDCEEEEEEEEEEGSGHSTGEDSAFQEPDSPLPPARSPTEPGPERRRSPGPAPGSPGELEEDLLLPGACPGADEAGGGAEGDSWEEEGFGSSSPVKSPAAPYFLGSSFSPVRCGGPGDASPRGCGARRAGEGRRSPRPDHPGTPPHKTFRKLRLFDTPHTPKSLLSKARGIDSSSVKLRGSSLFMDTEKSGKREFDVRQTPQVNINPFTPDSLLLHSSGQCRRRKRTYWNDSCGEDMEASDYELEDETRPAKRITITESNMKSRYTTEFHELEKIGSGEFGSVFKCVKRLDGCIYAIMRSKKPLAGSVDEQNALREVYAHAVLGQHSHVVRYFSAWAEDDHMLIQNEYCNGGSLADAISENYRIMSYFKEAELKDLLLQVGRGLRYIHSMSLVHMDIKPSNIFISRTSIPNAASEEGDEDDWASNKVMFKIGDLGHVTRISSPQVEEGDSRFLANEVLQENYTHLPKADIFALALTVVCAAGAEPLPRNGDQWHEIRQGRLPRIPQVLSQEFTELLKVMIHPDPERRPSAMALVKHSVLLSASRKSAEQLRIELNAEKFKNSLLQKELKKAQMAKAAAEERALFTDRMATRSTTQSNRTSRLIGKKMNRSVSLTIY
# DAX1 inh-2: DAX1 (NR0B1) inhibition, primary screen; HEK293T StAR-luciferase reporter, SF-1/DAX-1 repression relief; inhibition, % at 6.8 µM; 370,000 tested, 1.1% active; AID 652010;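 active = inhibition above the mean over all tested compounds plus 3 SD, cut at about 3.6% in these data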;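 also: 0% = DAX-1 cells with DMSO and 100% = cells lacking DAX-1 with DMSO; higher inhibition means more luminescence from relief of DAX-1 repression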
# hcDAF-12 act: activators of H. contortus DAF-12 nuclear receptor; 370,000 tested, 1.4% active; activation, % at 6.8 µM; HEK293 hcDAF-12 lit1-tk-luc reporter, luminescence; 0% DMSO, 100% Δ7-dafachronic acid; AID 652067;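 active = activation above the mean of all tested compounds plus 3 SD, cut at about 5.5% in these data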;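 also: 100% = response to 3 µM Δ7-dafachronic acid high control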
# Active calls of the source: *; nt = not tested or not shown.
SMILES,DAX1 inh-1,hgDAF-12 ag,ssDAF12 agonist,Wee1 stabilizer,DAX1 inh-2,hcDAF-12 act
COc1ccccc1NC(=O)Nc1nc(CC(=O)NCc2cccnc2)cs1,4.8*,0,-1,nt,0,-1
c1ccc(Sc2ccncc2)cc1,5.7*,0,-1,nt,0,1
CCOC(=O)Cc1csc(NC(=O)/C=C/c2ccc(OC)cc2)n1,-4,12*,-1,5,0,-1
C=Cc1ccc(CC2(C)C(=O)Nc3ccc(-c4cccnc4)cc32)cc1 (configuration not stated),nt,4,-2,nt,-2,-3
Cc1cc(C)n2c(nc3ccccc32)c1C(=O)NN,nt,5,-1,1,1,0
COc1ccccc1CC(=O)Nc1ccc(S(=O)(=O)N(C)C2CCN(C)CC2)cc1,1,3,-1,nt,-1,0
COc1ccc(/C=N/NC(=O)c2ccoc2C)cc1O,2,7,-1,-1,1,5
Cc1cccc(NC(=S)NNC(=O)c2cc3c(s2)CCC(C)C3)c1C (configuration not stated),0,-3,20*,-2,0,-1
CCCCNC(=S)Nc1ccc(F)cc1,1,-1,-1,0,0,0
C#CCSc1nnc(-c2ccc([N+](=O)[O-])cc2)o1,-1,12*,-1,1,2,0
CN(C)c1cccc(NC(=O)c2cccc3ccccc23)c1,1,1,1.2*,nt,0,6.5*
CCc1nc2ccc(C(=O)Nc3cccc(NS(C)(=O)=O)c3)cn2c1N(CC)CCOC,nt,-1,-1,nt,-1,-2
CC(C)CCN1CCN(Cc2cccn2-c2cccnc2)CC1CCO (configuration not stated),1,2,-1,-3,0,-1
CN(CC(=O)Nc1ccccc1Cl)C(=O)Cn1cnc2ccccc2c1=O,-1,-1,0,nt,-1,-2
CCCCNC(=O)c1cc2c(-c3ccc(Cl)cc3)nn(C)c2s1,4,6,0,0,-1,5.9*
c1ccc(N=C2SCCCS2)cc1,0,7,-1,nt,1,-1
CCC(=O)Nc1ccc(C(=O)Nc2ccc3c(c2)OCO3)cc1,0,0,-1,-1,0,-2
CN(C)c1ccc(/C=N/Nc2cccc(C(=O)O)c2)cc1,-3,12*,0,nt,1,5
O=C(c1ccco1)[C@@H]1[C@@H]2C(=O)N(c3ccc(F)cc3)C(=O)[C@@H]2[C@H]2C=Cc3ccccc3N21,-1,3,-1,0,0,2
O=C(NCCc1ccc(C(F)(F)F)cc1)C1CCC(=O)N(CCCc2ccccc2)C1 (configuration not stated),0,0,-1,nt,0,0
COc1ccccc1NC(=O)C(=O)N/N=C/c1cccs1,1,8,-1,-2,1,6.2*
COc1ccc(/C=N/Nc2ccccn2)c(OC)c1OC,0,10,-1,0,2,1
Cc1cc2nc(C(C)(C)C)c(Cc3cccc(Cl)c3)n2c(C)c1Br,nt,2,-1,nt,0,3
COc1ccc(C2C(C(=O)NCCN(C)C)c3ccccc3C(=O)N2C)cc1OC (configuration not stated),4.6*,1,-1,0,-2,-1
N#C/C(=C\c1ccc(O)c([N+](=O)[O-])c1)c1nc2ccccc2s1,-1,2,-1,-3,0,3
SMILES,DAX1 inh-1,hgDAF-12 ag,ssDAF12 agonist,Wee1 stabilizer,DAX1 inh-2,hcDAF-12 act
CCCN1CCC(=O)N(CCSc2ccccc2)CC1,4,11*,0,nt,1,3
CN1C(=O)c2cc(NC(=O)C3CC3)ccc2OC[C@H]2O[C@@H](CC(=O)NC3CCC3)CC[C@@H]21,nt,2,-2,nt,0,-2
N#CCCN/N=C(/Cc1nc2ccccc2[nH]1)c1cccc(Cl)c1,0,1,1.3*,-2,0,4
Cc1ccc(/C=N/NC(=O)c2ccccn2)o1,1,9,-1,5,3,5
Cn1c(CSCc2ccccc2)nnc1SCC(=O)Nc1nccs1,-1,-3,-1,-4,-1,-1
O=C(N[C@H](C(=O)N1CCC[C@H]1C(=O)NCCc1ccccc1Cl)C1CCCCC1)c1ccccc1,nt,-3,0,nt,1,0
COc1ccc(OCc2cccc(C(=O)Nn3cc([N+](=O)[O-])cn3)c2)cc1,-4,11*,0,1,2,5

# Screens from PubChem.
